# Assay results as given in paper PMC7155171, “Probing the Open Global Health Chemical Diversity Library for Multistage-Active Starting Points for Next-Generation Antimalarials” (ACS Infectious Diseases, 2020).
# Assays:
# [1] = tested on: P. berghei liver stage (PbLuc); design: species or system HepG2-A16-CD81; P. berghei luciferase sporozoite infection of hepatocytes, liver stage luminescence; conditions: inhibitor; for PbLuc primary screen (10uM): inhibition % (n=1): 48 h
# [2] = tested on: HepG2-A16-CD81 hepatocytes; design: Uninfected hepatocyte viability, CellTiter-Glo luminescence; conditions: cytotoxicity primary screen, inhibitor
SMILES,PbLuc primary screen (10uM): inhibition % (n=1) [1],PbLuc primary screen (2uM): inhibition % (n=1) [1],HepG2 toxicity primary screen (10uM): inhibition % (n=1) [2]
COCCC(=O)N1CCC(c2cc(=O)n(C)[nH]2)C1 (stereo not drawn) [DDD01060470],0.301%,15.3%,-23.1%
CCn1[nH]cc2nc(-c3cc(OC)c(OC)cc3OC)nc1-2 [DDD01254934],26.5%,13.04%,-2.61%
Cc1[nH]n(C2CCS(=O)(=O)C2)c(=O)c1Cc1cccc(Cl)c1 (stereo not drawn) [DDD01026994],28.5%,34.05%,-46.865%
CN(Cc1ccc(F)c(F)c1)C(=O)CCC1=NC(=C2N=CN=N2)NO1 [DDD01062114],55.4%,6.397%,-43.56%
CCCn1ncc(-c2nc3c[nH]n(CC)c-3n2)c1C [DDD01252709],-42.8%,-36.8%,4.05%
Cn1ccc(C(=O)N2CCCC(c3cc(=O)n(C)[nH]3)C2)n1 (stereo not drawn) [DDD01060541],36.4%,2.044%,-13.7%
Cc1ncc(CN2CCc3[nH]c4cc(C(C)(C)C)nn4c(=O)c3C2)n1C [DDD01058400],-12.3%,26.69%,8.62%
COc1cccc(F)c1-c1nc2c(C3CC3)[nH]n(C)c-2n1 [DDD01246655],-18.5%,21.14%,0.271%
Cc1[nH]n(-c2ccccc2)c2nc(C(C)(C)CN3CCN(C)CC3)nc1-2 [DDD01252143],8.08%,38.49%,-2.13%
CCn1[nH]cc2nc(-c3ccc(OC)c(COC)c3)nc1-2 [DDD01253750],-45.8%,0.5819%,6.34%
COCC(=O)N1Cc2[nH]c3c(C)c(-c4cccs4)nn3c(=O)c2C1 [DDD01056747],27.2%,46.04%,-4.81%
Cc1[nH]n(C2CCCCC2)c2nc(C(C)(C)CN3CCOCC3)nc1-2 [DDD01254749],-16.9%,48.54%,-3.64%
CCc1c(C)nn2c(=O)cc(C3CCN(C(=O)C4CC4)C3)[nH]c12 (stereo not drawn) [DDD01057056],26.6%,11.53%,1.97%
Cc1[nH]n(C2CCCC2)c2nc(C(C)(C)CN3CCN(C)CC3)nc1-2 [DDD01248613],49.4%,34.18%,-6.61%
Cc1nnsc1C(=O)N1CCCCC1c1cc2[nH]c(C)c(C)c(=O)n2n1 (stereo not drawn) [DDD01059036],19.3%,-26.26%,-5.93%
Cc1nc(=O)cc(CCNC(=O)CC[C@@H]2CCCN3CCCC[C@H]23)[nH]1 [DDD01256003],44.8%,42.6913%,0.956%
COCCCC(=O)N1CC(=O)Nc2cc(Br)ccc21 [DDD01075689],-20.4%,22.41%,5.89%
CCc1nc(CN(C)C2CCN(CCn3cc(C#N)cn3)C2)no1 (stereo not drawn) [DDD01304196],41.4%,-38.96%,-6.12%
CC(NC(=O)CCC1=NC(=C2N=CN=N2)NO1)c1ccc(F)cc1F (stereo not drawn) [DDD01068293],33.4%,-26.534%,-2.05%
CCc1c(C)[nH]c2cc(C3CCN(Cc4cccnc4)C3)nn2c1=O (stereo not drawn) [DDD01060570],-33.4%,31.56%,-25.4%
CCc1nn(C)c(N)c1-c1ccc2c(c1)OCO2 [DDD01074639],53.6%,37.53%,-45.08%
CCc1ccc(NC(=O)Nc2c(O)c3ccccc3oc2=O)cc1 [DDD01037337],-11.4%,49.69%,5.95%
CC(=O)N1CCCN(C(=O)CCOc2ccc(C(C)C)cc2)CC1 [DDD01298039],52.5%,36.9515%,-13%
Cc1ccc(CN2CCc3c([nH]c4cc(C5CC5)nn4c3=O)C2)s1 [DDD01058491],44.3%,31.81%,-3.69%
Cc1[nH]n(C2CCS(=O)(=O)C2)c(=O)c1Cc1ccccc1Cl (stereo not drawn) [DDD01026964],34.1%,-0.8948%,-45.665%
COc1ccc(-c2c(C(C)C)nn3c(N)c(C#N)nnc23)cc1 [DDD01035184],53.1%,9.631%,-12.2%
